The values that follow come from PubChem BioAssay (NCATS).

The nature of assay [1]: qHTS Assay for Lipid Storage Modulators (AID 1519; calls by dose curve; as to activity change, negative = inhibition: % is scaled to controls: 0 for no effect and ±100 for the full control effect). As to conditions: Drosophila S3 cells, BODIPY lipid droplet/cell ratio, laser cytometry, cells loaded with oleic acid. The gist of the method:
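Cells seeded at 5,000 per well were treated with compounds over a concentration series and loaded with oleic acid (400 uM, as added). Lipid droplet fluorescence (488 nm excitation, 500-530 nm channel) was read by laser-scanning cytometry and normalized to 20 uM Triacsin C.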

Assay [2] concerns the target DNA repair nuclease/redox regulator APEX1 (Homo sapiens) (UniProt P27695). Put plainly: qHTS Validation Assay for Inhibitors of the Human Apurinic/apyrimidinic Endonuclease 1 (APE1) (AID 1705;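 also: TAMRA fluorescence gain over two minutes as APE1 cuts a quenched THF abasic duplex; % is scaled to controls: 0 for no effect and ±100 for the full control effect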). As to conditions: purified APE1 endonuclease activity, fluorescence, titration; series mostly up to 57.1 µM. In outline: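 Substrate: 50 nM final fluorophore/quencher THF-abasic duplex. Enzyme preincubated with compounds 15 min, RT. Progress derived from fluorescence difference, third minus first kinetic read.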

Assay [3] is described as follows: Counterscreen for APE1 Inhibitors: Fluorescent Dye Displacement Validation Assay (AID 1707).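 Also: plate controls were ThO with dsDNA and no compound for no effect and ThO without dsDNA for full effect.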 Conditions: fluorescent dye displacement from DNA; series mostly up to 57.1 µM. In outline:
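Counterscreen flags promiscuous DNA binders: compounds displacing ThO from duplex DNA (abasic THF site, 50 nM) reduce 540 nm emission (480 nm excitation). ThO 250 nM final; Tris-HCl pH 7.5 with NaCl, MgCl2 and Tween-20.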

A short description of assay [4]: qHTS for differential inhibitors of proliferation of Plasmodium falciparum line 7G8 (AID 1815).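 Also: parasite growth measured after three days of incubation.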 Also: potency is read from the fitted curve at half-maximal effect.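 As to activity change, negative = inhibition: plate controls were vehicle wells for no effect and reference inhibitor wells for full effect.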 As to conditions: Plasmodium falciparum 7G8 proliferation inhibition; series mostly up to 28.7 µM.
Assay [5] can be described thus: qHTS for differential inhibitors of proliferation of Plasmodium falciparum line GB4 (AID 1816).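 Also: parasite growth measured after 72 h incubation.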 Also: potency is read from the fitted curve at half-maximal effect.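 As to activity change, negative = inhibition: 0% = vehicle DMSO and -100% = reference inhibitor.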 As to conditions: Potency: Plasmodium falciparum GB4 proliferation inhibition; series mostly up to 28.7 µM.
Assay [6] is described as follows: qHTS for differential inhibitors of proliferation of Plasmodium falciparum line 3D7 (AID 1876). Also: potency is read from the fitted curve at half-maximal effect. Conditions: P. falciparum 3D7 proliferation inhibition; series mostly up to 28.7 µM.
A short description of assay [7]: qHTS for differential inhibitors of proliferation of Plasmodium falciparum line D10 (AID 1877).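 Also: parasites grown with compound for 72 h before DNA staining.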 Also: potency is read from the fitted curve at half-maximal effect.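 As to activity change, negative = inhibition: plate controls were vehicle wells for no effect and reference inhibitor wells for full effect.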 As to conditions: series mostly up to 28.7 µM.
Assay [8] in a line: qHTS for differential inhibitors of proliferation of Plasmodium falciparum line Dd2 (AID 1882). Also: nearly all actives have a fitted effect of over 65% in size. Also: potency is read from the fitted curve at half-maximal effect.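 As to activity change, negative = inhibition: compound exposure of 72 h on infected erythrocytes; plate controls were DMSO vehicle for no effect and 0.29 µM artemisinin for full effect.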 Conditions: Potency: Plasmodium falciparum Dd2 proliferation inhibition; series mostly up to 28.7 µM. The gist of the method:
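RBC culture, 0.3% parasitemia / 2.5% Hct final; cpd added by pin tool in DMSO; 72 h, 37 C, 5% CO2; lysis buffer + SYBR Green I, o/n RT dark; FI 485/535; norm. to artemisinin 0.29 uM and DMSO.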

Assay [9] in a line: qHTS for differential inhibitors of proliferation of Plasmodium falciparum line W2 (AID 1883).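 Also: parasites grown with compound for 72 h before lysis and staining.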 Also: potency is read from the fitted curve at half-maximal effect.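 As to activity change, negative = inhibition: 0% = vehicle wells and -100% = control inhibitor wells.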 As to conditions: Potency: Plasmodium falciparum W2 proliferation inhibition; series mostly up to 28.7 µM.
The nature of assay [10]: qHTS for differential inhibitors of proliferation of Plasmodium falciparum line HB3 (AID 1886).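 Also: parasites grown with compound for 72 h before SYBR Green readout.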 Also: potency is read from the fitted curve at half-maximal effect.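 As to activity change, negative = inhibition: plate controls were vehicle for no effect and reference inhibitor for full effect.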 As to conditions: Potency: Plasmodium falciparum HB3 proliferation inhibition; series mostly up to 28.7 µM.
Assay [11] in a line: qHTS Assay for Modulators of Human Peripheral Myelin Protein 22 (PMP22) Expression/Activity (AID 1967; active = well fitted curve in the direction sought with a large enough effect in the signal ratio; the % refers to the signal ratio;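 also: 0% = untreated cells and 100% end not stated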). As to conditions: Cell-based PMP22 reporter, dual-color luciferase ratio, 0% = compound-free control cells, mouse Pmp22 promoter in mouse Schwann cells; series mostly up to 115 µM. The gist of the method: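 Engineered MSC80 cells, Pmp22-promoter green and EF-alpha red luciferase reporters; 24h compound treatment at 37 °C. Concentration-response fits on green, red and ratio signals, each overlap-corrected, with %Activity normalized to untreated wells.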

Assay [12] deals with Ferritin light chain (Equus caballus) (UniProt P02791). Put plainly: qHTS Validation Assay for Identification of Novel General Anesthetics (AID 2323). Also: potency is read from the fitted curve at half-maximal effect. As to conditions: horse apoferritin, anesthetic-site fluorescent probe displacement; series mostly up to 76.9 µM. The gist of the method:
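Normalized fluorescence response, scaled between free 1-AMA and 1-AMA/apoferritin complex, fitted to a four-parameter Hill equation for concentration-effect values. Binding mix: 10 uM horse-spleen apoferritin, 50% saturated 1-AMA in PBS; read 380/535 nm after 10 min.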

Assay [13] addresses ATP-dependent DNA helicase Q1 (Homo sapiens) (UniProt P46063). Put plainly: qHTS Validation Assay for Inhibitors of RecQ-Like Dna Helicase 1 (RECQ1) (AID 2353).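 Also: plate controls were DMSO vehicle for no effect and enzyme-free control for full effect.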 Conditions: recombinant RECQ1 helicase DNA unwinding assay; series mostly up to 25.6 µM. In outline:
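RECQ1T1 50 nM; forked duplex (20 bp + 30-nt ss tails) 200 nM, ATP 2 mM final; pH 8.0, 2 mM MgCl2, 2.5 ug/ml poly(dI-dC); 15 min compound preincubation; discontinuous kinetic read over 2 h at RT.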

Assay [14] addresses Endonuclease 4 (Escherichia coli (strain K12)) (UniProt P0A6C1). Put plainly: Counterscreen for APE1 Inhibitors: qHTS Validation Assay for Inhibitors of Endonuclease IV (AID 1708). Also: % is scaled to controls: 0 for no effect and ±100 for the full control effect. Conditions: E. coli endonuclease IV, DNA cleavage fluorescence; series mostly up to 57.1 µM. The gist of the method:
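The reaction buffer contained 50 mM Tris-HCl pH 7.5, 50 mM NaCl, 2 mM MgCl2, 1 mM DTT and 0.01% Tween-20. Incision of a 50 nM fluorophore/quencher THF substrate by 2 nM enzyme was measured kinetically.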

The nature of assay [15]: Cell Viability - LYMP1-002 - Assay at 24 hr (AID 993). Also: % is scaled to controls: 0 for no effect and ±100 for the full control effect. Conditions: LYMP1-002 lymphoblastoid cells viability; series mostly up to 92.2 µM. The gist of the method: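 CellTiter-Glo luminescence (intracellular ATP) after 24 h compound exposure, 37 C, in LYMP1-002 human lymphoblastoid cells; decreased ATP taken as cytotoxicity. AC50 from standard Hill fit of concentration-response curves.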

A short description of assay [16]: Cell Viability - LYMP1-002 - Assay at 40 hr (AID 994).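 Also: 0% = DMSO only and full inhibition = 92 µM tetraoctylammonium bromide; nearly all actives have a fitted effect of over 60% in size.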 As to conditions: LYMP1-002 lymphoblastoid cell viability; series mostly up to 92.2 µM. The gist of the method: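 qHTS cytotoxicity; 2500 cells/well, 5 hr 37 C settle, compound 40 hr 37 C. CellTiter-Glo, 30 min RT, luminescence (ATP). Concentration-response, Hill fit → AC50. Pos. ctrl tetraoctylammonium bromide.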

Assay [17] in a line: qHTS Assay for Identification of Small Molecule Inducers of Hypoxia Response (AID 2120; active = well fitted curve in the direction sought with a large enough effect in the signal ratio, with a control signal flat, not every such curve was filed as active; the % refers to the signal ratio; also: 0% is about no effect). Conditions: hypoxia response reporter cells, beta-lactamase ratio readout; series mostly up to 104 µM. In outline:
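Read-out: CCF4 FRET emission ratio 460nm/530nm (excitation 405nm), converted to %Activity, with AC50 fitted across a compound titration. ME-180 cells carried an HRE-driven beta-lactamase reporter; compound exposure 17 h, 37 degrees C.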

Assay [18] addresses alpha-glucosidase (Oryza sativa, rice) (UniProt Q653V4). Put plainly: Counterscreen for Glucocerebrosidase Inhibitors: qHTS Assay for Rice alpha-Glucosidase at pH 5.0 (AID 997).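 Also: 0% = full activity with enzyme and -100% = basal without enzyme.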 Conditions: rice alpha-glucosidase enzyme activity; series mostly up to 76.9 µM. The gist of the method: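 Endpoint fluorogenic assay at pH 5.0: compounds (0.7 nM to 77 uM) titrated against 4 nM rice enzyme and 400 uM 4-MU-alpha-glucoside for 20 min at room temperature; NaOH/glycine stop, read ex 365/em 440 nm, Hill-fitted AC50.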

Assay [19] addresses RecQ-like DNA helicase BLM (Homo sapiens) (UniProt P54132). Put plainly: qHTS Validation Assay for Inhibitors of Bloom's syndrome helicase (BLM) (AID 2364).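 Also: plate controls were DMSO vehicle for no effect and enzyme-free control for full effect.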 As to conditions: BLM helicase DNA unwinding, fluorescence, in vitro; series mostly up to 57.1 µM. In outline:
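Forked 20-bp duplex substrate (200 nM, TAMRA/BHQ-2) plus 2 mM ATP added after 15 min compound preincubation with 50 nM enzyme, pH 8.0, poly(dI-dC) 2.5 ug/ml. Strand separation followed by fluorescence (525/598 nm) over 2 h, normalized to enzyme-free and DMSO controls.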

The mark [20] stands for this setting: measured here: cell count channel max response.
Setting [21] is: measured here: lipid channel max response.

Several values for one entry are separate records, joined by “and”; a condition that tells them apart may be missing. Equal entries are not always repeated. Results filed as inconclusive are left out. Activity calls are given as the source filed them. Unless noted, calls follow the shape of the dose curve; as a rule, active = well fitted curve in the direction sought with a large enough effect; inconclusive = small, poorly fitted or top-dose-only effect, or another doubt; inactive = no such curve, though single readings can be large; an effect the other way counts as inactive or inconclusive.

ATP-dependent DNA helicase Q1 (Homo sapiens), sequence (P46063 whole entry, looked up): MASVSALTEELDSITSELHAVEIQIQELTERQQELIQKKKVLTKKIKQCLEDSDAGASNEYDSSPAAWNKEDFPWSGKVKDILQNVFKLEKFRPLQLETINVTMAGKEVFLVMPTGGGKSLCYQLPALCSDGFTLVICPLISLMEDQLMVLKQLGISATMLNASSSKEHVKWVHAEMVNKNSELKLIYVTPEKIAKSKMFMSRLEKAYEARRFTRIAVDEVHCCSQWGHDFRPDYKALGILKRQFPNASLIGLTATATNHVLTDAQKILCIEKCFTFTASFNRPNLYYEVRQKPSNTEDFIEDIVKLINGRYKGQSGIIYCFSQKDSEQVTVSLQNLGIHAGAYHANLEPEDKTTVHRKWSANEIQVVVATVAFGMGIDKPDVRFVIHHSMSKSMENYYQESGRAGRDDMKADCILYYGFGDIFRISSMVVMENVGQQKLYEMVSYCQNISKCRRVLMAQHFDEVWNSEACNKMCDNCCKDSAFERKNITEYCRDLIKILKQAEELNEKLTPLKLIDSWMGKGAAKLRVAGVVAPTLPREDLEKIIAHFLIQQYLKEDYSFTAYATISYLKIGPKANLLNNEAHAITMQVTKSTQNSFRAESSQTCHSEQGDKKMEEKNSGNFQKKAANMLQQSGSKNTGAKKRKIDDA
DNA repair nuclease/redox regulator APEX1 (Homo sapiens), sequence (P27695 whole entry, looked up): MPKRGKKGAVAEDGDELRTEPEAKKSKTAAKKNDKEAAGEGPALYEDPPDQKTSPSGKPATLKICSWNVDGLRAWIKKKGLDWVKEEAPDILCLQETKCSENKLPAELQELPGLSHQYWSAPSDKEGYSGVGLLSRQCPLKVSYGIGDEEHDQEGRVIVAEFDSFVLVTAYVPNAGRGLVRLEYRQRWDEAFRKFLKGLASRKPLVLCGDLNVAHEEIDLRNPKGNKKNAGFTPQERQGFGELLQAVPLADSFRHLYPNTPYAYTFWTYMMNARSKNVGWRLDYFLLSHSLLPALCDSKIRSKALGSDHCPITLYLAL
Ferritin light chain (Equus caballus), sequence (P02791 2-175 limits assumed): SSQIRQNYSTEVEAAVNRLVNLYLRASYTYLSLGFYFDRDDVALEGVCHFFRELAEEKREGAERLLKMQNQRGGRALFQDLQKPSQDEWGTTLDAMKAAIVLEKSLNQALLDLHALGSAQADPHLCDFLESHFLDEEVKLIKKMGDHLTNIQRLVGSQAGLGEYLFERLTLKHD
RecQ-like DNA helicase BLM (Homo sapiens), sequence (P54132 whole entry, looked up): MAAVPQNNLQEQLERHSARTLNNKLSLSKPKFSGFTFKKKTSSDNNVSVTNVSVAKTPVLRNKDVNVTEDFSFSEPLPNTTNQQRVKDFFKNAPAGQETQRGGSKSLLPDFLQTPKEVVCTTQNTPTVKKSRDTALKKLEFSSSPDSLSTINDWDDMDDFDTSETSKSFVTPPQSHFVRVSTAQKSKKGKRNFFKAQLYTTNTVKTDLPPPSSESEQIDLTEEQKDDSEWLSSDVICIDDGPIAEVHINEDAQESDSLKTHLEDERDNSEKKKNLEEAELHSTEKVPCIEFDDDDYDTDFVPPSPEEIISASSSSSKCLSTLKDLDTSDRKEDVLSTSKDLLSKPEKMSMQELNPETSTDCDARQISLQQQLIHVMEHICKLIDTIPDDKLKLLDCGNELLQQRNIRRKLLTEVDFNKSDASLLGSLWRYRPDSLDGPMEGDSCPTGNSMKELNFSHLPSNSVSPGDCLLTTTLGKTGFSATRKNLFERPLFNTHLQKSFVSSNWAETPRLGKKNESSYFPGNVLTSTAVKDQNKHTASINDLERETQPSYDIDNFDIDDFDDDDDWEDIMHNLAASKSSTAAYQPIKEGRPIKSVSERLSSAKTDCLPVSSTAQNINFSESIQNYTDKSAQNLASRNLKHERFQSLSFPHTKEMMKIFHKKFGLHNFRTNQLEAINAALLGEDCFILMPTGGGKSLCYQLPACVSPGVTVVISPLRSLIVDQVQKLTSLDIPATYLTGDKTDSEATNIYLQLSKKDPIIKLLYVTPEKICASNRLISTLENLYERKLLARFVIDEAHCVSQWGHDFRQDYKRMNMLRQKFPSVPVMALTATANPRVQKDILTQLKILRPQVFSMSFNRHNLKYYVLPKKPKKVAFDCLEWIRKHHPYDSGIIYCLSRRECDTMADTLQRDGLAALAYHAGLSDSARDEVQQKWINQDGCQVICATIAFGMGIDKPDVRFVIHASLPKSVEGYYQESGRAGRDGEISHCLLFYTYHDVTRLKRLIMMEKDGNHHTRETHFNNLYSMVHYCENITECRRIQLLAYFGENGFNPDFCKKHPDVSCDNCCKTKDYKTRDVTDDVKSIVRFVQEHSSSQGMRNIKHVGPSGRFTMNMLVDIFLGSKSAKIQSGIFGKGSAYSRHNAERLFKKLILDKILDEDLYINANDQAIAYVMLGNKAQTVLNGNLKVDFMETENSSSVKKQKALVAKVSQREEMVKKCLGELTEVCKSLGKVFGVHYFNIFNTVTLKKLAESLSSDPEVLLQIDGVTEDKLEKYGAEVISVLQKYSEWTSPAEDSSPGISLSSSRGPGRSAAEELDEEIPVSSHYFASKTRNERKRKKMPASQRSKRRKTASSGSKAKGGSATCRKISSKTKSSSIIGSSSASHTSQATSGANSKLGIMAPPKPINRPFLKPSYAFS

With `S=C(S)OC1CC2CC1C1CCCC21` (stereo not drawn), in assay [1] (at 57.5 µM (top of the series)), the activity change, negative = inhibition is -2.21% (inactive). The max response was -18.8% in assay [1] (setting [20]) and -14.9% in assay [1] (setting [21]). Also, the Potency result in assay [2], in assay [3], in assay [4], in assay [5], in assay [6] and in [7] was “inactive” throughout. For the same molecule, the Potency result in assay [8], in assay [9], in assay [10] and in assay [13] was “inactive” throughout. Moreover, the result in [11] was inactive. Also, in [12], the Potency is 17.8 µM (active).

Turning to `O=Nc1ccc2oc(=O)ccc2c1`, the Potency result in assay [2], in assay [3], in assay [14] and in assay [13] was “inactive” in each case. The Potency was 12.6 µM (active) in [4], 11.2 µM (active) in assay [6] and 12.6 µM (active) in [10].

Turning to `C#CCN1C(C)=C(C(=O)OC)C(c2cccc([N+](=O)[O-])c2)C(C(=O)OCC)=C1C` (stereo not drawn), the Potency result in assay [2], in assay [3] and in [13] was “inactive” throughout. Also, the Potency in assay [4] was 7.94 µM (active); in assay [5] it was 7.08 µM (active); in assay [6], 11.2 µM (active); in [7], 14.1 µM (active); in assay [8], 12.6 µM (active); in assay [9], 4.47 µM (active). The Potency in assay [10] was 7.94 µM (active).

On to `O=C1O/C(=C/Br)CCC1c1cccc2ccccc12` (stereo not drawn), for which the Potency entry in assay [2], in assay [3], in assay [14], in assay [7], in [8] and in assay [10] was “inactive” throughout. For the same molecule, the Potency entry in assay [13] was “inactive”. Moreover, the Potency in [9] was 11.2 µM (active). The result in [11] was inactive.

As for `Nc1ccc(O)c(C(=O)O)c1`, the Potency result in [15] and in assay [16] was “inactive” throughout. Further, the activity change, negative = inhibition in assay [1] (at 25.7 µM (top of the series)) was 1.25% (inactive). The max response was -4.23% in assay [1] (setting [20]) and -4.44% in assay [1] (setting [21]). For the same molecule, in [17], the outcome was inactive.

As for `CCCCCCCC/C=C\CCCCCCCC(=O)NCCO`, the molecule was called inactive in assay [18]. In addition, the activity change, negative = inhibition in assay [1] (at 57.5 µM (top of the series)) was 1.41% (inactive). Further, the values for the max response in assay [1] (setting [20]) and in assay [1] (setting [21]) were 18.9% and 20.6%, respectively. Besides, the Potency is 3.55 µM (active) in assay [4]; 2.51 µM (active) in [5]; 3.98 µM (active) in assay [6]; 7.94 µM (active) in assay [7]; 8.91 µM (active) in assay [8]; 2.51 µM (active) in assay [9]. For the same molecule, the Potency in assay [10] was 4.47 µM (active). Moreover, the Potency result in assay [13] was “inactive”.

As for `NCCCS(=O)(=O)O`, the activity change, negative = inhibition in [1] (at 57.5 µM (top of the series)) is 4.47% (inactive). For the same molecule, the max response came out at 17.3% in [1] (setting [20]) and 22.8% in assay [1] (setting [21]). Besides, the Potency result in assay [2], in assay [3], in [14], in assay [12], in assay [13] and in [19] was “inactive” each time. The Potency in assay [9] was 11.2 µM (active).

For `Cc1c(N)c(=O)n(-c2ccccc2)n1C`, the values for the activity change, negative = inhibition in [1] (at 25.7 µM (top of the series)) and in assay [1] (at 57.5 µM (top of the series)) were -0.255% (inactive) and 3.79% (inactive), respectively. The max response in [1] (setting [20]) was 3.27% and 4.31%; in [1] (setting [21]), 6.06% and 9.92%.

As to `CC(C)(C)c1ccc(S(=O)(=O)/C=C/C#N)cc1`, the Potency result in assay [2], in [3], in assay [14], in [12] and in assay [13] was “inactive” in each case. Also, the Potency in [4] was 10 µM (active); in assay [5], 14.1 µM (active); in assay [6], 10 µM (active); in assay [7], 12.6 µM (active); in assay [8], 11.2 µM (active); in assay [9] it was 7.08 µM (active). Also, in [10], the Potency is 8.91 µM (active).

Turning to `O=C1CN(/N=C/c2ccc([N+](=O)[O-])o2)C(=O)N1`, the Potency entry in assay [15] is “inactive”. Further, the activity change, negative = inhibition in assay [1] (at 57.5 µM (top of the series)) is 8.89% (inactive). Also, the max response in [1] (setting [20]) is 3.43%; in assay [1] (setting [21]), 14.3%. The outcome in assay [17] was inactive.

In the case of `CN1CCc2ccccc2Cc2[nH]c3ccccc3c2CC1`, the Potency entry in assay [2], in assay [3], in assay [14], in [12] and in [13] was “inactive” in each case. The Potency is 7.08 µM (active) in assay [4]; 10 µM (active) in assay [5]; 7.08 µM (active) in [6]; 12.6 µM (active) in assay [7]; 12.6 µM (active) in assay [8]; 5.62 µM (active) in assay [9]. Also, the Potency in [10] is 10 µM (active).

On to `CCCCCCCCCCCCCCCCCC(=O)OC(CC(=O)O)C[N+](C)(C)C` (stereo not drawn), for which the Potency entry in [2], in assay [3], in [4], in [5], in [6] and in assay [7] was “inactive” in each case. Besides, the Potency entry in assay [8], in [9], in assay [10], in assay [13] and in assay [19] was “inactive” each time.
